The record followed here is PubChem BioAssay (NCATS).

Experiment [1] deals with Cytochrome P450 3A7 (Homo sapiens) (UniProt P24462). In words: Cytochrome P450 family 3 subfamily A member 7 (CYP3A7) small molecule antagonists: luciferase biochemical qHTS assay (AID 1963596). Further: on the % scale 0 is the no-effect control and ±100 the full control effect; nearly all actives have a fitted effect of over 40% in size. The gist of the method:
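Compounds were screened in qHTS format for interference with CYP3A7 turnover of a proluciferin substrate. Reactions ran 1 h at room temperature after NADPH regeneration solution was added, then luciferin product was detected by luminescence.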
A general note: In qHTS, concentration-response curves come from the screen itself.

A short description of experiment [2]: Viability qHTS for spleen associated tyrosine kinase inhibitor (SYKi) drug resistant MV4-11 cells (AID 1963824). Further: nearly all actives have a fitted effect of over 35% in size. Further: potency means the concentration at half of the fitted maximal effect. The gist of the method: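 SYK-inhibitor-resistant MV4-11 AML cells were seeded at 500 per well onto compound and cultured 72 hours (37 °C, 5% CO2). CellTiter-Glo was then added, and after 10 min at room temperature, luminescence gave viability.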

The nature of experiment [3]: Quantitative highthroughput screen to assess conditional lethalithy of NOMO1 cells grown in RPMI1640 with untreated serum (RPMI+s) (AID 1963876). Further: nearly all actives have a fitted effect of over 35% in size. Further: potency means the concentration at half of the fitted maximal effect.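 On Viability: 100% = DMSO wells and 0% = empty wells without cells.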 Put shortly:
(§1)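 Each medium arm—HPLM with 10% dialyzed FBS, or RPMI1640 with 5 mM glucose and 10% untreated or dialyzed FBS—was screened against an 11-point, 3-fold compound titration for 48 h at 37 °C, with CellTiter-Glo luminescence as endpoint.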

Experiment [4] is described as follows: Quantitative highthroughput screen to assess conditional lethalithy of NOMO1 cells grown in RPMI1640 with dialyzed fetal bovine serum (RPMI+ds) (AID 1963877). Further: nearly all actives have a fitted effect of over 30% in size. Further: potency means the concentration at half of the fitted maximal effect.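 On Viability: series mostly up to about 46 µM; 100% = DMSO control wells and 0% = empty wells.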 Put shortly:
as §1

Experiment [5] in a line: Quantitative highthroughput screen to assess conditional lethalithy of NOMO1 cells grown in Human Plasma-Like Medium with dialyzed fetal bovine serum (HPLM+ds) (AID 1963878).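 Further: 100% = DMSO wells and 0% = empty wells on each plate; nearly all actives have a fitted effect of over 35% in size.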 The gist of the method:
as §1

Experiment [6] in a line: Quantitative highthroughput screen to assess conditional lethalithy of P12 Ichikawa cells grown in Human Plasma-Like Medium with dialyzed fetal bovine serum (HPLM+ds) (AID 1963879). Further: nearly all actives have a fitted effect of over 35% in size. Further: potency means the concentration at half of the fitted maximal effect. On Viability: series mostly up to about 46 µM. Conditions: Potency: viability. The gist of the method: as §1
The nature of experiment [7]: Quantitative highthroughput screen to assess conditional lethalithy of P12 Ichikawa cells grown in RPMI1640 with dialyzed fetal bovine serum (RPMI+ds) (AID 1963880). Further: nearly all actives have a fitted effect of over 35% in size. Further: potency means the concentration at half of the fitted maximal effect.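 On Viability: 100% = DMSO wells and 0% = empty wells on each plate.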 The note with it: Potency: P12-Ichikawa viability. The gist of the method: as §1
Experiment [8] is described as follows: Quantitative highthroughput screen to assess conditional lethalithy of P12 Ichikawa cells grown in RPMI1640 with untreated serum (RPMI+s) (AID 1963881). Further: nearly all actives have a fitted effect of over 35% in size. Further: potency means the concentration at half of the fitted maximal effect.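 On Viability: series mostly up to about 46 µM; 100% = DMSO wells and 0% = empty wells without cells.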 Conditions: Potency: viability. The gist of the method:
as §1

The nature of experiment [9]: Quantitative highthroughput screen to assess conditional lethalithy of SEM cells grown in Human Plasma-Like Medium with dialyzed fetal bovine serum (HPLM+ds) (AID 1963882). Further: nearly all actives have a fitted effect of over 35% in size. Further: potency means the concentration at half of the fitted maximal effect. On Viability: series mostly up to about 46 µM. Put shortly:
as §1

A short description of experiment [10]: Quantitative highthroughput screen to assess conditional lethalithy of SEM cells grown in RPMI1640 with unreated serum (RPMI+s) (AID 1963883). Further: nearly all actives have a fitted effect of over 35% in size. Further: potency means the concentration at half of the fitted maximal effect.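 On Viability: 100% = DMSO wells and 0% = empty wells without cells.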 Put shortly:
as §1

Experiment [11] is described as follows: Quantitative highthroughput screen to assess conditional lethalithy of SEM cells grown in RPMI1640 with dialyzed fetal bovine serum (RPMI+ds) (AID 1963884). Further: nearly all actives have a fitted effect of over 35% in size. Further: potency means the concentration at half of the fitted maximal effect.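 On Viability: series mostly up to about 46 µM; 100% = DMSO control wells and 0% = empty wells without cells.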 The gist of the method: as §1
The nature of experiment [12]: Cellular viability qHTS for adrenocortical cancer (ACC) cell line SW-13 (AID 1963989). Further: nearly all actives have a fitted effect of over 65% in size. Further: potency means the concentration at half of the fitted maximal effect.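 On activity (max response): cells grown in serum-free medium with ITS supplement; on the % scale 0 is the no-effect control and ±100 the full control effect.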 Conditions: SW-13 ACC cells viability, CellTiter-Glo, 48 h; activity (max response): hits give low values. Put shortly:
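Here, serum-free SW-13 cultures were dosed up to 46 uM. Following 48 h, ATP-dependent luminescence (CellTiter-Glo) reported viable cells, and logistic modeling produced IC50 values.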

Experiment [13] in a line: Cellular viability qHTS for adrenocortical cancer (ACC) cell line NCI-H295R (AID 1963990). Further: nearly all actives have a fitted effect of over 60% in size. Further: potency means the concentration at half of the fitted maximal effect.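 On activity change, negative = viability loss: 0% = DMSO only wells and -100% = full killing with cytotoxic reference compound.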 The gist of the method:
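Viability of NCI-H295R after 48 h of treatment (final up to 46 uM) measured through cellular ATP luminescence.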

Each structure is given as a SMILES string. Several values for one entry are separate records, joined by “and”; a condition that tells them apart may be missing. Identical values can stand only once. Inconclusive results are not listed. A number with no mark means an inactive call. Activity calls are given as the source filed them. The call rests on the fitted dose curve; in most records, active means well fitted curve in the direction sought with a large enough effect; inconclusive means small, poorly fitted or top-dose-only effect, or another doubt; inactive means no such curve, though single readings can be large; an effect the other way counts as inactive or inconclusive.

Sequence of Cytochrome P450 3A7 (Homo sapiens) (P24462 whole entry, looked up): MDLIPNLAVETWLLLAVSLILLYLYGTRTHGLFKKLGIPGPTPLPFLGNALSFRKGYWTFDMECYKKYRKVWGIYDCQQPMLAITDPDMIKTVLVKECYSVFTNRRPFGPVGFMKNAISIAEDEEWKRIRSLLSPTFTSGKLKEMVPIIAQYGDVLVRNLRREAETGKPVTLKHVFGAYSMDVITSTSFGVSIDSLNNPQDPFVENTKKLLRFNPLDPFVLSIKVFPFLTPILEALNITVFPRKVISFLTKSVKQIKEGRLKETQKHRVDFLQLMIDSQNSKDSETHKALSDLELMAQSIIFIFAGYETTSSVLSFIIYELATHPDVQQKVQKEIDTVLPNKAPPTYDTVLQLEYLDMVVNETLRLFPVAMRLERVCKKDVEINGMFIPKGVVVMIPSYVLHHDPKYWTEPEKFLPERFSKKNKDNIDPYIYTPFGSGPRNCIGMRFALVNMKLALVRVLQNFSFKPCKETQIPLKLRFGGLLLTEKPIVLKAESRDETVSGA

As for `CNC(=O)c1ccc(-c2cnc3ncc(Cc4ccc5ncccc5c4)n3n2)cc1F`, the Potency result in experiment [1], in experiment [3], in experiment [4], in [5], in [6] and in experiment [7] was “inactive” each time. Besides, the Potency entry in experiment [8], in [9], in experiment [10], in [11] and in experiment [13] was “inactive” in each case. Besides, the Potency in experiment [2] is 2.06 µM (active). For the same compound, in experiment [12], the activity (max response) is 0.555%.

As to `CCOC(=O)N1c2ccc(C(F)(F)F)cc2[C@@H](N(Cc2cc(C(F)(F)F)cc(C(F)(F)F)c2)C(=O)OC)C[C@H]1CC`, the Potency result in experiment [1], in [3], in experiment [4], in experiment [5], in experiment [6] and in experiment [7] was “inactive” throughout. For the same compound, the Potency result in experiment [8], in experiment [9], in experiment [10] and in experiment [11] was “inactive” throughout. For the same compound, the Potency in experiment [2] is 7.42 µM (active). Moreover, in experiment [12], the activity (max response) is 4.35%.

Turning to `Cc1cn([C@H]2C[C@H](N=[N+]=[N-])[C@@H](CO)O2)c(=O)[nH]c1=O`, the Potency entry in [1], in experiment [2], in experiment [9], in experiment [10] and in experiment [13] was “inactive” each time. In addition, the figures for the Potency in experiment [3], in experiment [4] and in experiment [6] were 1.32 µM (active), 1.87 µM (active) and 10.5 µM (active), respectively. Also, in experiment [12], the activity (max response) was -7.12%.

`c1ccc2c(-c3cnn4cc(-c5ccc(N6CCNCC6)cc5)cnc34)ccnc2c1`: the Potency entry in experiment [1] was “inactive”. Moreover, the Potency in experiment [2] is 0.833 µM (active); in experiment [9] it was 2.64 µM (active); in experiment [10] it was 5.26 µM (active); in experiment [12], 3.98 µM (active).

`COc1ccccc1OC(=O)Oc1ccccc1OC`: the Potency result in [1] is “inactive”. Also, the Potency in experiment [2] is 5.96 µM (active). For the same compound, the activity (max response) in [12] was 1.52%.

For the compound `CC1COc2c(N3CCN(C)CC3)c(F)cc3c(=O)c(C(=O)O)cn1c23` (centres undefined), the Potency result in [1], in experiment [3], in experiment [5], in experiment [6], in experiment [7] and in experiment [8] was “inactive” throughout. The Potency result in experiment [10] and in experiment [13] was “inactive” each time. Moreover, in experiment [2], the Potency is 8.41 µM (active). The activity (max response) in experiment [12] is 4.41% and 9.62%.

As for `Cc1ccnc(NS(=O)(=O)c2ccc(N)cc2)n1`, the Potency result in [1] and in experiment [2] was “inactive” in each case. Moreover, the activity (max response) in experiment [12] was 8.12%.

`COc1cc2c(Oc3ccc(-c4cnc(Nc5ccc(F)cc5)n(C)c4=O)cc3F)ccnc2cc1OCCCN1CCOCC1`: in [1], the Potency entry was “inactive”. For the same compound, the Potency was 58 nM (active) and 29.5 nM (active) in [2]; 23.5 µM (active) in experiment [4]; 1.05 µM (active) in experiment [10]; 83.3 nM (active) in [11]; 15.8 µM (active) in experiment [12]; 3.98 µM (active) in [13].

Turning to `COc1nc(N)nc2c1ncn2[C@@H]1O[C@H](CO)[C@@H](O)[C@@H]1O`, the Potency result in experiment [1], in [2], in [3], in experiment [4], in experiment [5] and in [6] was “inactive” each time. In addition, the Potency result in experiment [7], in [8], in [9], in experiment [10], in experiment [11] and in experiment [13] was “inactive” in each case. The activity (max response) in experiment [12] was -9.37%.

Consider `N[C@@H](C(=O)N[C@@H]1C(=O)N2C(C(=O)O)=C(Cl)CS[C@H]12)c1ccccc1`, for which the activity change, negative = inhibition in experiment [1] is -8.83% [at 11.5 µM]. In addition, the Potency in experiment [2] is 0.686 µM (active). Moreover, the Potency entry in experiment [3], in experiment [4], in experiment [5], in experiment [7], in experiment [8] and in experiment [9] was “inactive” throughout. Moreover, the Potency entry in experiment [10] and in experiment [11] was “inactive” throughout. In addition, the activity (max response) in experiment [12] was 7.53%. For the same compound, the activity change, negative = viability loss in [13] was -18.4% [at 9.17 µM].

As for `CC(=O)NC(Cc1ccccc1)C(=O)O` (centres undefined), the Potency result in [1] and in experiment [2] was “inactive” throughout. Also, the activity (max response) in experiment [12] was -3.3%.

Turning to `N=C(N)c1ccc2cc(OC(=O)c3ccc(N=C(N)N)cc3)ccc2c1`, the Potency result in experiment [1], in experiment [6], in experiment [9], in [10] and in experiment [11] was “inactive” in each case. For the same compound, the Potency in experiment [2] is 18.6 µM (active). The activity (max response) in experiment [12] was -32.1%.

On to `Nc1nc2c(ncn2COCCO)c(=O)[nH]1`, for which the Potency entry in [1], in experiment [2], in [3], in experiment [6], in experiment [7] and in experiment [8] was “inactive” each time. Further, in experiment [13], the Potency result was “inactive”. Also, in experiment [12], the activity (max response) is 1.46% and 4.77%.

As for `CCN(CCO)CCCC(C)Nc1ccnc2cc(Cl)ccc12` (centres undefined), the activity change, negative = inhibition in [1] is 10.6% [at 4.83 µM]. Also, the viability, % of control in experiment [2] is 88.8% [at 4.97 µM]. The Potency in experiment [3] is 10.5 µM (active); in experiment [6] it was 4.18 µM (active); in [7] it was 2.64 µM (active); in experiment [8], 10.5 µM (active). Besides, the activity (max response) in [12] is 4.84% and 9.37%. For the same compound, the activity change, negative = viability loss in [13] is 1.42% [at 3.81 µM] and 0.71% [at 3.81 µM].

For the compound `CN1CCN(C2CCN(C(=O)Nc3cc(Oc4ccc(NC(=O)C5(C(=O)Nc6ccc(F)cc6)CC5)c(F)c4)ccn3)CC2)CC1`, in experiment [1], the Potency result is “inactive”. Moreover, the Potency was 116 nM (active) and 132 nM (active) in experiment [2]; 28.2 µM (active) in [12].

`CC(C)c1noc(N2CCC(COc3ccc(-c4ccc(S(C)(=O)=O)cc4)nc3)CC2)n1`: the Potency entry in [1], in [3], in experiment [4], in experiment [5], in experiment [6] and in experiment [7] was “inactive” throughout. In addition, the Potency entry in experiment [8], in [9] and in experiment [13] was “inactive” each time. In experiment [2], the Potency is 5.25 µM (active). Also, the activity (max response) in [12] was -1.34%.

Take `CCCc1nc(C(C)(C)O)c(C(=O)O)n1Cc1ccc(-c2ccccc2-c2nn[nH]n2)cc1`: the Potency entry in [1], in experiment [2], in experiment [3], in experiment [4], in experiment [5] and in [7] was “inactive” throughout. The Potency result in experiment [8], in experiment [9], in experiment [10], in experiment [11] and in [13] was “inactive” throughout. Besides, the activity (max response) in experiment [12] was 8.92%.
